# Experimental data from PubChem BioAssay AID504466 (National Center for Advancing Translational Sciences (NCATS), 2011).
# Hit rate of the full screen: of about 330,000 compounds, about 4,200 (1.3%) were called active. About 6% were inconclusive and are not listed. Shown is part of a subset that was picked to be rich in actives. A number with no mark means an inactive call. Calls come from the whole dose curve; as a rule, active = well fitted activation curve with a large enough effect; inconclusive = small, poorly fitted or top-dose-only effect; inactive = no such curve, though single readings can be large or run the other way.
# Assay: qHTS screen for small molecules that induce genotoxicity in human embryonic kidney (HEK293T) cells expressing luciferase-tagged ELG1; note: nearly all actives have a fitted effect of over 60% in size; for activity change, positive = activation: % of control where 0% means no effect
# Settings: HEK293T ELG1-luciferase reporter, luminescence, 16 h; series mostly up to 46 µM; activity change, positive = activation: at the top concentration
# Excerpt: NIH Molecular Libraries Probe Production Network [MLPCN] NIH Chemical Genomics Center [NCGC] MLPCN Grant: 1 R03 MH092164-01 Assay Provider: Kyungjae Myung, NHGRI, NIH Keywords: MLPCN, qHTS, NCGC, genotoxicity, cancer Assay Overview: Cancer cells divide rapidly compared to normal cells in the body. During cell division, cancer cells need to duplicate their genome by DNA replication. The failure of genome duplication leads to cancer cells' death. Therefore, inhibitors of DNA replication could specifically kill cancer cells. Based on this concept, many chemotherapeutic agents were developed and have been used to treat cancer patients. However, there are a limited number of agents available in the clinical setting, and some of those that do exist have low efficacy and severe side effects. Therefore, if we can find the compounds that effectively block DNA replication either by directly damaging DNA or by inhibiting other cellular mechanisms, the options for cancer treatment will be broadened. With this in mind, we developed a quantitative high-throughput ELG1-luciferase reporter gene assay. Since the level of human ELG1 protein is enhanced in response to genetic stresses, increases in luciferase activity can be used to identify compounds that cause genetic stress.
# Assay Protocol Summary: For genotoxicity screening, 2,000 cells in 5 uL/well were dispensed into white, solid-bottom 1536-well plates using a solenoid-based dispenser. Following transfer of 23 nL compound or DMSO vehicle by a pin tool, the plates were incubated 16 hr at 37 °C and 5% CO2. 5 ul ONE-Glo (Promega) was then added to each plate and following a 30 min incubation at room temperature, luciferase activity was quantified on a ViewLux CCD-based plate reader.
# Potency is the fitted concentration of half-maximal effect.
Compound,"activity change, positive = activation",Potency
COc1ccc(-c2nc3cnccn3c2NC2CCCCC2)cc1-c1cccc(Cl)c1,-2.5%,
Cc1ccc2nc(-c3ccc(SCC(=O)Nc4cc(C)on4)nc3)[nH]c2c1,,1.84 µM (active)
COc1ccc(NS(=O)(=O)c2cc(NC(=O)c3ccc(S(=O)(=O)N(C)C)cc3)ccc2N2CCOCC2)cc1,-0.544%,
COC(=O)CCC(=O)N1CCCC(CO)(Cc2ccccc2)C1 (stereo unspecified),,20.6 µM (active)
O=C(Nc1ccccc1)Nc1ccc(C(F)(F)F)cn1,8.04%,
O=C(Nc1cccc2ccccc12)c1onc2c1CCCC2,,16.4 µM (active)
COc1ccc(-c2noc(CSc3ccc(C)cc3)n2)cc1,9.24%,
COc1ccccc1N(CCOc1ccccc1)S(=O)(=O)c1ccccc1,-3.11%,
CCC(C(=O)OC)n1cnc2c(oc3ccccc32)c1=O (stereo unspecified),5.09%,
CC(=O)Nc1cccc(-c2cnc3ccccc3n2)c1,,10.3 µM (active)
O=C(CCNC(=O)c1ccccc1Cl)NN=Cc1ccco1,3.81%,
COc1ccc(OC)c(-c2csc(-c3cccs3)n2)c1,3.44%,
O=C(OCC(=O)N1CCN(c2ccccc2)CC1)c1ccc([N+](=O)[O-])s1,-2%,
CN(C(=O)c1cccc(NC(=O)C2CCN(C(=O)OC(C)(C)C)CC2)c1)C1CCC1,-4.07%,
CN1C(=O)c2cccc3c(N)ccc(c23)C1=O,0.137%,
COc1ccc(CCNC(=O)COC(=O)Cc2ccccc2F)cc1,2.3%,
Cn1c(=O)n(C)c2cc(C(=O)Nc3ccc4c(c3)OCO4)ccc21,,8.2 µM (active)
CC1CCCCC12NC(=O)N(CC(=O)N1CCN(c3ccccc3)CC1)C2=O (stereo unspecified),-1.11%,
O=C1COc2ccc(C(=O)COC(=O)c3ccccc3Cl)cc2N1,0.842%,
O=C(CSC(=S)N1CCOCC1)c1cc(Br)cc(Br)c1O,0.304%,
Cn1c(=O)n(C)c2cc(S(=O)(=O)Nc3ccc(F)cc3)ccc21,-3.07%,

Compound,"activity change, positive = activation",Potency
CN(C)C(=O)CCc1ccc2c3c([nH]c2c1)[C@]1(C)[C@@H](C(=O)N2CCOCC2)C[C@H](CC(=O)NCCc2ccccn2)C(=O)N1CC3,9.82%,
CC(C)C(=O)NCc1cc(-c2ccc(Cl)cc2)no1,7.48%,
C=CC[C@@H](CC(=O)N[C@H](CO)Cc1ccccc1)C(=O)N[C@@H](COC(=O)[C@@H](CC=C)Cc1ccc(F)cc1)Cc1c[nH]c2ccccc12,0.481%,
O=C(c1cc(-c2ccc(O)cc2)on1)N1CCCc2ccccc21,12.3%,
O=C(Nc1cc(C(F)(F)F)ccc1Cl)C(=O)N1CCCCC1,2.63%,
CCOC(=O)c1oc2ccccc2c1NC(=O)c1cccs1,-1.95%,
Cc1ccc(C)c(NC(=O)c2ccc(OC(=O)c3ccco3)cc2)c1,1.15%,
O=C(Cc1ccccc1)NNC(=O)C1CCN(c2ncccn2)CC1,-6.15%,
Cc1cc(C(=O)NCCc2ccc(Cl)cc2)c(C)o1,,18.3 µM (active)
CCN(CC)S(=O)(=O)c1ccc(C)c(NC(=O)COc2ccc(Br)cc2Cl)c1,8.73%,
O=C(Nc1sc2c(c1C(=O)O)CCC2)c1ccccc1F,3.4%,
COc1ccccc1-c1nnc2n1N=C(c1ccc(OC(F)F)c(OCC3CC3)c1)CS2,7.86%,
Cc1ccc(-c2noc(CC(c3ccccc3)c3ccccc3)n2)cc1,-1.39%,
Cc1ccc(S(=O)(=O)N2C[C@@H]3CCCC[C@@H]3[C@@H](C)[C@H]2c2cn(Cc3ccccc3)c3ccc(F)cc23)cc1,-5.58%,
c1ccc2c(CCN3CCNC[C@H]3Cc3cccc4ccccc34)cccc2c1,0.671%,
CCOc1ccc2nc(N(CCN(C)C)C(=O)c3ccc4ccccc4c3)sc2c1,-1.72%,
COc1cccc(CNC(C)C(=O)Nc2ccc(S(=O)(=O)N3CCCC3)cc2)c1 (stereo unspecified),-3.42%,
COc1ccc(-c2noc(CCC(=O)N3CCN(c4cccc(C)c4)CC3)n2)cc1,-4.97%,
Cc1ccc2cc(/C=N/NC(=O)[C@@H]3CCCN3)c(Cl)nc2c1,4.73%,
CC(C)Cc1cc(C(=O)Nc2cc(Br)ccc2O)no1,,8.2 µM (active)
Nc1ccc(-c2nnc(-c3ccccc3)o2)cc1,,16.4 µM (active)

Compound,"activity change, positive = activation",Potency
COc1ccccc1NC(=O)c1ccc(C)s1,,11.6 µM (active)
CN1CCN(c2ccc(NC(=O)c3ccccc3)cc2)CC1,,10.3 µM (active)
O=C1CSc2ccc(C(=O)NCc3ccccn3)cc2N1,6.33%,
CC(=O)c1ccc(S(=O)(=O)N2CCN(C(=O)/C=C/c3ccc4ccccc4n3)CC2)cc1,-6.07%,
COc1ccccc1OCC(=O)OCc1cc(-c2ccco2)on1,-0.824%,
CSCCC1NC(=O)N(CC(=O)Nc2cccc(S(=O)(=O)N3CCCCCC3)c2)C1=O (stereo unspecified),-6.21%,
CCCC(=O)N(CCN1CCOCC1)c1nc2ccc(OCC)cc2s1,0.969% [at 9.26 µM],
CC(=O)c1cccc(OCC(=O)OCC(=O)Nc2cc(S(=O)(=O)N3CCCCC3)ccc2C)c1,2.46%,
CCN1C(=O)c2cccc3c(N)ccc1c23,,20.6 µM (active)
COc1cc(/C=N\Nc2ccc([N+](=O)[O-])cn2)ccc1OCC(=O)O,-0.169%,
Cc1ccc(C(=O)NCC(=O)NC2CC2)cc1,3.52%,
CC(=O)c1sc(NC(=O)C2=NN(c3ccccc3)C(=O)CC2)nc1C,-0.325%,
CN(CCc1ccccc1)C(=O)c1cccc(NC(=O)Cc2ccc([N+](=O)[O-])cc2)c1,-4.52%,
COc1ccc2c(Cl)c(C(=O)NCc3ccco3)sc2c1,,10 µM (active)
COc1cc(OC)cc(C(=O)Nc2ccc(-c3nc4ccccc4o3)c(O)c2)c1,-4.77%,
CN(C(=O)c1cccc(NC(=O)Cc2cccc([N+](=O)[O-])c2)c1)C1CCCCC1,-3.81%,
COc1ccc(Nc2nc(NCc3ccco3)nc(N/N=C/c3ccccc3Cl)n2)cc1,-0.416%,
O=C(COC(=O)c1n[nH]c2ccccc12)Nc1ccccc1Br,4.1%,
COc1ccc(NC(=O)N(C)C[C@H]2Oc3ccc(NC(=O)C4CC4)cc3C(=O)N([C@H](C)CO)C[C@@H]2C)cc1,-1.25%,
